# Assay results from PubChem BioAssay (Tox21).
# Values joined by “and” are separate entries in the source; they are usually repeats but may differ in a detail not shown here. Identical values can stand only once. A number with no mark means an inactive call. Inconclusive results are not listed. Where a call stands in place of a potency, no number is given. Active and inactive are the calls of the source. Unless noted, calls follow the shape of the full dose curve.
# Experiments:
# [1] = Nuclear factor erythroid 2-related factor 2/antioxidant responsive element (Nrf2/ARE) small molecule agonists: qHTS cell viability counter screen in human keratinocytes (AID 1919968; active = well fitted curve in the direction sought with a large enough effect in the repeat runs; an effect the other way counts as inactive or inconclusive; also: nearly all actives have a fitted effect of over 55% in size); details: KeratinoSens HaCaT ARE cells viability, CellTiter-Fluor, 24 h; series mostly up to 92.4 µM
# Procedure, shortened: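 Cells of the KeratinoSens line were plated at 1,500 per well and left for 5 h before compound transfer from DMSO stocks. After a 23 h incubation (37 C, 5% CO2), CellTiter-Fluor was added. Signal was taken as fluorescence intensity 1 h later.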
# [2] = Nuclear factor erythroid 2-related factor 2/antioxidant responsive element (Nrf2/ARE) small molecule agonists: luciferase reporter gene qHTS assay in human keratinocytes (AID 1919969); details: KeratinoSens HaCaT ARE-luciferase, luminescence, 24 h; series mostly up to 92.4 µM; also: nearly all actives have a fitted effect of over 35% in size; also: potency is read from the fitted curve at half-maximal effect
# [3] = biological target: Gonadotropin-releasing hormone receptor (Homo sapiens) (UniProt P30968); assay: Human gonadotropin-releasing hormone receptor (GnRHR) small molecule agonists, calcium flux assay in GnRHR-HEK293 cells (AID 1920063); details: calcium flux fluorescence, agonist mode; series mostly up to 57.6 µM; also: nearly all actives have a fitted effect of over 35% in size
# Procedure, shortened: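 Compounds dissolved in DMSO are pin-transferred onto dye-loaded GnRHR-HEK293 cells, which were seeded 18 h before at 37 C/5% CO2. Calcium signal is read as fluorescence intensity at 1 s intervals for 3 min.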
# [4] = biological target: KiSS-1 receptor (Homo sapiens) (UniProt Q969F8); assay: Human kisspeptin (KISS1R) small molecule agonists, calcium flux assay in KISS1R-HEK293 cells (AID 1920064; active = well fitted curve in the direction sought with a large enough effect in the repeat runs; an effect the other way counts as inactive or inconclusive); details: KISS1R-HEK293, calcium flux fluorescence, agonist; series mostly up to 76.8 µM
# Procedure, shortened: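 Cell line: HEK293, stable human KISS1R. Dye loading 1 h at 37 C after 18 h culture. Read: kinetic fluorescence, 480/540 nm, 3 min at 1 s intervals.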
# [5] = G protein-coupled receptor (GPCR) small molecule agonists, calcium flux assay: HEK293 wild type cell line counter screen (AID 1920065); details: HEK293 WT calcium flux, fluorescence, agonist mode; series mostly up to 57.6 µM
# Procedure, shortened: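 Tox21 10K compounds, 15 concentrations each in triplicate, pin-transferred in DMSO onto dye-loaded cells; kinetic read at 480/540 nm for 3 min, 1 s intervals.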
# [6] = p53 small molecule agonists, cell-based qHTS assay with human liver microsomes (AID 1963577); details: HCT-116 p53RE-bla with human liver microsomes, ratio, 16 h; series mostly up to 66 µM
# Procedure, shortened: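 p53RE-bla cells, 4,000/well, compound added after 5 h, with human liver microsomes 0.5 mg/mL and NADPH 0.5 mg/mL final; 16 h at 37 C, then LiveBLAzer 2 h RT, fluorescence.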
# [7] = p53 small molecule agonists, cell-based qHTS assay with rat liver microsomes (AID 1963578); details: HCT-116 p53RE-bla, beta-lactamase ratio, 16 h; series mostly up to 66 µM
# Procedure, shortened: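 p53RE-bla cells, 4,000/well, pre-incubated 5 h, then given compounds plus rat liver microsomes (0.5 mg/mL final) and NADPH (0.5 mg/mL final). Incubation 16 h at 37 C; beta-lactamase reporter read by LiveBLAzer fluorescence after 2 h at room temperature.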
# [8] = p53 small molecule agonists, cell-based qHTS assay with human liver microsomes: qHTS cell viability counter screen (AID 1963579); details: p53RE-bla HCT-116 viability, ATP luminescence, 16 h, HLM; series mostly up to 66 µM; also: nearly all actives have a fitted effect of over 45% in size
# Procedure, shortened: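 p53RE-bla cells, 4,000/well, dosed 5 hours after plating, with human liver microsomes (0.5 mg/mL final) plus NADPH (0.5 mg/mL final), 16 hours at 37 C. Viability read as CellTiter-Glo luminescence after 30 min at room temperature.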
# [9] = p53 small molecule agonists, cell-based qHTS assay with rat liver microsomes: qHTS cell viability counter screen (AID 1963580); details: p53RE-bla HCT-116 + rat microsomes, ATP viability, 16 h; series mostly up to 66 µM; also: nearly all actives have a fitted effect of over 45% in size
# Procedure, shortened: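 Rat liver microsome (0.5 mg/mL final) and NADPH (0.5 mg/mL final) co-incubation with compounds for 16 h at 37 C on HCT-116 p53RE-bla cells; cytotoxicity taken from intracellular ATP luminescence.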
# [10] = p53 small molecule agonists, cell-based qHTS assay: qHTS cell viability counter screen (AID 1963581); details: p53RE-bla HCT-116 viability, ATP luminescence, 16 h; series mostly up to 66 µM; also: nearly all actives have a fitted effect of over 45% in size
# Procedure, shortened: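 ATP content measured by luminescence in HCT-116 p53RE-bla cells treated 16 h at 37 C, same wells as the reporter screen.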
# [11] = p53 small molecule agonists, cell-based qHTS assay (AID 1963582; active = well fitted activation curve with a large enough effect in the signal ratio in the repeat runs, not every such curve was filed as active; the % refers to the signal ratio); details: HCT-116 p53RE-bla reporter, beta-lactamase FRET ratio, 16 h; series mostly up to 66 µM
# Procedure, shortened: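 16 h compound exposure (37 C) of p53 response element–bla cells, preceded by 5 h recovery at 37 C/5% CO2; read-out via LiveBLAzer B/G FRET substrate, 2 h RT, fluorescence intensity.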
# [12] = biological target: 5-hydroxytryptamine receptor 2A (Homo sapiens) (UniProt P28223); assay: 5-hydroxytryptamine receptor 2A (HTR2A) small molecule antagonists, cell-based qHTS assay (AID 1963586); details: HTR2A-CHO cells, DOI-induced calcium flux, fluorescence; series mostly up to 61.5 µM; also: nearly all actives have a fitted effect of over 45% in size
# Procedure, shortened: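 CHO cells stably expressing human HTR2A were plated for 18 h at 37 C, then loaded with calcium dye for 1 h. Compounds were preincubated 5 min at room temperature before DOI (4 nM solution) was added. Kinetic fluorescence was read for 3 min.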
# [13] = biological target: 5-hydroxytryptamine receptor 2A (Homo sapiens) (UniProt P28223); assay: 5-hydroxytryptamine receptor 2A (HTR2A) small molecule agonists, cell-based qHTS assay (AID 1963587); details: HTR2A-CHO cells, calcium flux fluorescence, agonist mode; series mostly up to 76.8 µM; also: nearly all actives have a fitted effect of over 30% in size
# Procedure, shortened: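 Kinetic calcium-flux fluorescence (2 min, 1 sec intervals) after compound addition in agonist mode. HTR2A-CHO cells were cultured 18 h, then dye-loaded 1 h at 37 C.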
# [14] = biological target: Muscarinic acetylcholine receptor M1 (Homo sapiens) (UniProt P11229); assay: Cholinergic receptor muscarinic 1 (CHRM1) small molecule antagonists, cell-based qHTS assay (AID 1963588); details: CHRM1-CHO antagonist mode, calcium flux fluorescence; series mostly up to 61.5 µM; also: nearly all actives have a fitted effect of over 40% in size
# Procedure, shortened: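 Compounds were tested at 15 concentrations in three independent runs. Dye-loaded CHRM1-CHO cells were exposed 5 min at room temperature before stimulation by acetylcholine added at 50nM. Intracellular calcium was read kinetically on FDSS for 3 min.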
# [15] = biological target: Muscarinic acetylcholine receptor M1 (Homo sapiens) (UniProt P11229); assay: Cholinergic receptor muscarinic 1 (CHRM1) small molecule agonists, cell-based qHTS assay (AID 1963589); details: CHRM1-CHO cells, agonist mode, calcium flux fluorescence; series mostly up to 76.8 µM; also: nearly all actives have a fitted effect of over 35% in size
# Procedure, shortened: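 Homogeneous fluorescence calcium flux, agonist mode. Human M1-expressing CHO cells; compound dosed at 15 concentrations, three independent runs; signal sampled every 1 sec.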
# [16] = cAMP Responsive Elements (CRE) small molecule agonists, cell-based qHTS assay (AID 1963590); details: CRE-bla HEK293T, beta-lactamase FRET ratio, 3 h; series mostly up to 92.4 µM
# Procedure, shortened: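 HEK 293T cells stably bearing CRE-bla were plated at 2,000 cells per well and rested 18 h. Compounds, positive controls or DMSO were added for 3 h at 37 C. LiveBLAzer B/G substrate was then loaded for 2 h at room temperature.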
# [17] = cAMP Responsive Elements (CRE) small molecule antagonists, cell-based qHTS assay (AID 1963591; active = well fitted inhibition curve with a large enough effect in the signal ratio in the repeat runs, not every such curve was filed as active; the % refers to the signal ratio); details: CRE-bla HEK293T, beta-lactamase FRET ratio; series mostly up to 92.4 µM
# Procedure, shortened: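 First, CRE-bla HEK293T cells settled 18 h at 37 C. Next, compound and 0.25 uM final NKH477 were applied for 3 h. Last, LiveBLAzer B/G substrate was loaded for 2 h at room temperature.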
# [18] = biological target: Beta-2 adrenergic receptor (Homo sapiens) (UniProt P07550); assay: Adrenergic beta2 receptor (ADRB2) small molecule antagonists, cell-based qHTS assay (AID 1963592); details: CHO-ADRB2 cells, isoproterenol-stimulated cAMP HTRF ratio, 0.5 h; series mostly up to 92.4 µM; also: nearly all actives have a fitted effect of over 50% in size
# Procedure, shortened: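 Assay format: CHO-ADRB2 cells, 18-20hr seeding at 37C/5% CO2, then compound plus 1nM isoproterenol agonist mix for 0.5hr RT. Homogeneous time-resolved fluorescence cAMP detection after 1hr, expressed as 665/615 nm ratio.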
# [19] = biological target: D(2) dopamine receptor (Homo sapiens) (UniProt P14416); assay: Dopamine D2 receptor (DRD2) small molecule agonists, cell-based qHTS assay (AID 1963594); details: HEK293-DRD2 cAMP HTRF, agonist mode, 30 min; series mostly up to 92.4 µM; also: nearly all actives have a fitted effect of over 35% in size
# Procedure, shortened: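 cAMP accumulation in DRD2-HEK293 cells measured by HTRF after 1 h detection; compounds added 10 min before NKH477 (200nM […]) forskolin-analogue stimulation, 30 min at room temperature, with Ro20-1724 present at 0.1 mM final.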
# [20] = biological target: D(2) dopamine receptor (Homo sapiens) (UniProt P14416); assay: Dopamine D2 receptor (DRD2) small molecule antagonists, cell-based qHTS assay (AID 1963595; active = well fitted inhibition curve with a large enough effect in the signal ratio in the repeat runs, with a control signal flat; the % refers to the signal ratio); details: HEK293-DRD2 cAMP HTRF antagonist mode; series mostly up to 92.4 µM
# Procedure, shortened: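 Stable D2 receptor HEK293 line, 24 h after seeding. Compound preincubated 10 min, then quinpirole (12 nM) with forskolin analogue NKH477 (200 nM), 30 min, room temperature. Detection by time-resolved FRET of cAMP.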
# Chain of 5-hydroxytryptamine receptor 2A (Homo sapiens) (P28223 whole entry, looked up): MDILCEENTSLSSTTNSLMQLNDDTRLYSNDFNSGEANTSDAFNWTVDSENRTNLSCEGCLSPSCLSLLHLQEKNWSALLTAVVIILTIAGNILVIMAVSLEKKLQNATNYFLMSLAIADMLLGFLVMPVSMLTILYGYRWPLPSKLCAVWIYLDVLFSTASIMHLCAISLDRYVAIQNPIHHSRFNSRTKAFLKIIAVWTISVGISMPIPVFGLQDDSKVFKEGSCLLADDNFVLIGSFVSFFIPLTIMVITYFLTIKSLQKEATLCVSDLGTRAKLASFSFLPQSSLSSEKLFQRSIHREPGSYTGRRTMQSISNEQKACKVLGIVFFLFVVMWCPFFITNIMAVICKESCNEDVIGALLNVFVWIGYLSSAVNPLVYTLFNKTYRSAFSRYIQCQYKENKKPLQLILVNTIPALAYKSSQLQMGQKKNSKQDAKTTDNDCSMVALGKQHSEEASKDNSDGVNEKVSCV
# Chain of KiSS-1 receptor (Homo sapiens) (Q969F8 whole entry, looked up): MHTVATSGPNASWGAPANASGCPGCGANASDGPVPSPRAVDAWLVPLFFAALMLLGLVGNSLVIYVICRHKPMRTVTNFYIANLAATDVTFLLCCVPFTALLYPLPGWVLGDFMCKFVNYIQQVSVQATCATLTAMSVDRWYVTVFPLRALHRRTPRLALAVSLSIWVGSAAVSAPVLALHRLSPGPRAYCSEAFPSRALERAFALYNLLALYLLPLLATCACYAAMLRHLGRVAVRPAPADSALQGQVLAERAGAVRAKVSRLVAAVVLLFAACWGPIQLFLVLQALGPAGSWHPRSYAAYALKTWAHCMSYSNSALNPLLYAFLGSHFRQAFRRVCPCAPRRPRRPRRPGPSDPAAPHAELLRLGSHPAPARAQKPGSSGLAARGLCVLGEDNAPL
# Chain of D(2) dopamine receptor (Homo sapiens) (P14416 whole entry, looked up): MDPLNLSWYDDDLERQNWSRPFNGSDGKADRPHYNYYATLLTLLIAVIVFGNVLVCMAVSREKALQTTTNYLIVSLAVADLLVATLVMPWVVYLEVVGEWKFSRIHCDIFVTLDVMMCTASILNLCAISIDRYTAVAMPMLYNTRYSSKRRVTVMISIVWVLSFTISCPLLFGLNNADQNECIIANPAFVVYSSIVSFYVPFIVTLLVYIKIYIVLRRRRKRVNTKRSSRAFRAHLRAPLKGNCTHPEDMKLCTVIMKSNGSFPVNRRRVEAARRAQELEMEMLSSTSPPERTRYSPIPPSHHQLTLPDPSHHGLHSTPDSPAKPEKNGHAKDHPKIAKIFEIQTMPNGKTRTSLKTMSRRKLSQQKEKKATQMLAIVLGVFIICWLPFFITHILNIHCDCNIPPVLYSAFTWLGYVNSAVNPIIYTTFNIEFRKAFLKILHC
# Chain of Beta-2 adrenergic receptor (Homo sapiens) (P07550 whole entry, looked up): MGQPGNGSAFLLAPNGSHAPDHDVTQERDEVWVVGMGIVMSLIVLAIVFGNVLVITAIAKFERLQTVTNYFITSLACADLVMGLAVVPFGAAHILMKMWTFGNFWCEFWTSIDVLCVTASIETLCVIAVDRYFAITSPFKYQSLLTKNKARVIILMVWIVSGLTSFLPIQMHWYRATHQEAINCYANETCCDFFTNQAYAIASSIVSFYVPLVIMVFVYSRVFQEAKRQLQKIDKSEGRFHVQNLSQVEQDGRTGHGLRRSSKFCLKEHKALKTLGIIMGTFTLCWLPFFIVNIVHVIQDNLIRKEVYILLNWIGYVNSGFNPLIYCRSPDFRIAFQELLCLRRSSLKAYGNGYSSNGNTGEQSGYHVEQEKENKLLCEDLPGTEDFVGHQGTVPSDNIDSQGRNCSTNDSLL
# Chain of Gonadotropin-releasing hormone receptor (Homo sapiens) (P30968 whole entry, looked up): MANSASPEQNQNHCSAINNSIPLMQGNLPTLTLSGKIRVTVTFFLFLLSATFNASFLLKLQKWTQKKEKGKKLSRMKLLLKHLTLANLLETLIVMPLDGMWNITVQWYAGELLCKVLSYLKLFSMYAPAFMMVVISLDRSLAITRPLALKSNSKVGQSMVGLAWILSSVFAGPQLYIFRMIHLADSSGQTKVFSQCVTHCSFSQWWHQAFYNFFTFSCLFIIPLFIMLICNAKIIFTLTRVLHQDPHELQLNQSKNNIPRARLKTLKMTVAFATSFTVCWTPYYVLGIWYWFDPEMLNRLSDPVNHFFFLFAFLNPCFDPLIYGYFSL
# Chain of Muscarinic acetylcholine receptor M1 (Homo sapiens) (P11229 whole entry, looked up): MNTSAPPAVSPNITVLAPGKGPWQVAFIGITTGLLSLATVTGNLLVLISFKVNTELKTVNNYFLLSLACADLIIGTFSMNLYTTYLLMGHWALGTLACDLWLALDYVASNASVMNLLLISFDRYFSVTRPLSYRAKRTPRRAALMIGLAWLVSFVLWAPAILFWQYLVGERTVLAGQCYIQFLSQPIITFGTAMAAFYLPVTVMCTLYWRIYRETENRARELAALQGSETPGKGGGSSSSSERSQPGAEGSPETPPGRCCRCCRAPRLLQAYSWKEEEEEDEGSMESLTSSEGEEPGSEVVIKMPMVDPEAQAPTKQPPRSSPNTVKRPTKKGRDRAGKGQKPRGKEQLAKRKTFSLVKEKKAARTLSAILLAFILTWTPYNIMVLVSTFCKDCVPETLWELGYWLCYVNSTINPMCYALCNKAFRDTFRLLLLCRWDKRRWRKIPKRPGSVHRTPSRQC
compound,measurement,setting,value
ClC1(Cl)C2(Cl)C3(Cl)C4(Cl)C(Cl)(Cl)C5(Cl)C3(Cl)C1(Cl)C5(Cl)C24Cl (configuration not stated),Potency,[1],inactive
same,Potency,[2],inactive
same,Potency,[3],inactive
same,Potency,[4],inactive
same,Potency,[5],inactive
same,Potency,[6],inactive
same,Potency,[7],inactive
same,Potency,[8],inactive
same,Potency,[9],inactive
same,Potency,[10],inactive
same,Potency,[11],inactive
same,Potency,[12],inactive
same,Potency,[13],inactive
same,Potency,[14],inactive
same,Potency,[15],inactive
same,Potency,[16],inactive
same,Potency,[17],inactive
CC(C)CON=O,Potency,[1],inactive
same,Potency,[2],inactive
same,Potency,[3],inactive
same,Potency,[4],inactive
same,Potency,[5],inactive
same,Potency,[6],inactive
same,Potency,[7],inactive
same,"activity change, negative = cytotoxicity",[8],-1.64% [at 13.5 µM]
same,Potency,[9],inactive
same,Potency,[10],inactive
same,Potency,[11],inactive
same,Potency,[12],inactive
same,Potency,[13],inactive
same,Potency,[14],inactive
same,Potency,[15],inactive
same,Potency,[16],inactive
same,Potency,[17],inactive
same,Potency,[18],inactive
same,Potency,[19],inactive
same,Potency,[20],inactive
[P]#[In],Potency,[1],inactive
same,Potency,[2],inactive
same,Potency,[3],inactive
same,Potency,[4],inactive
same,Potency,[5],inactive
same,Potency,[6],inactive
same,Potency,[7],inactive
same,Potency,[8],inactive
same,Potency,[9],inactive
same,Potency,[10],inactive
same,Potency,[11],inactive
same,Potency,[12],inactive
same,Potency,[13],inactive
same,Potency,[14],inactive
same,Potency,[15],inactive
same,Potency,[16],inactive
same,Potency,[17],inactive
same,Potency,[18],inactive
same,Potency,[19],inactive
same,Potency,[20],inactive
Cc1cccc([N+](=O)[O-])c1,Potency,[1],inactive
same,Potency,[2],inactive
same,Potency,[3],inactive
same,Potency,[4],inactive
same,Potency,[5],inactive
same,Potency,[6],inactive
same,Potency,[7],inactive
same,Potency,[8],inactive
same,Potency,[9],inactive
same,Potency,[10],inactive
same,Potency,[11],inactive
same,Potency,[12],inactive
same,Potency,[13],inactive
same,Potency,[14],inactive
same,Potency,[15],inactive
same,Potency,[16],inactive
same,Potency,[17],inactive
same,Potency,[18],inactive
same,Potency,[19],inactive
same,Potency,[20],inactive
Cc1cccc(N)c1N,Potency,[1],inactive
same,Potency,[2],2.35 µM (active) and 48.6 µM (active)
same,Potency,[3],inactive
same,Potency,[4],inactive
same,Potency,[5],inactive
same,Potency,[6],inactive
same,Potency,[7],inactive
same,Potency,[8],inactive
same,Potency,[9],inactive
same,Potency,[10],inactive
same,Potency,[11],inactive
same,Potency,[12],inactive
same,Potency,[13],inactive
same,Potency,[14],inactive
same,Potency,[15],inactive
same,Potency,[16],inactive
same,Potency,[17],inactive
same,Potency,[18],inactive
same,Potency,[19],inactive
same,Potency,[20],inactive
O=C(Cl)CCl,Potency,[1],inactive
same,Potency,[2],inactive
same,Potency,[3],inactive
same,Potency,[4],inactive
same,Potency,[5],inactive
same,Potency,[6],inactive
same,Potency,[7],inactive
same,Potency,[8],inactive
same,Potency,[9],inactive
same,Potency,[10],inactive
same,Potency,[11],inactive
same,Potency,[12],inactive
same,Potency,[13],inactive
same,Potency,[14],inactive
same,Potency,[15],inactive
same,Potency,[16],inactive
same,Potency,[17],inactive
same,Potency,[18],inactive
same,Potency,[19],inactive
same,Potency,[20],inactive
Cc1ccc([N+](=O)[O-])cc1,Potency,[1],inactive
same,Potency,[2],inactive
same,Potency,[3],inactive
same,Potency,[4],inactive
same,Potency,[5],inactive
same,Potency,[6],inactive
same,Potency,[7],inactive
same,Potency,[8],inactive
same,Potency,[9],inactive
same,Potency,[10],inactive
same,Potency,[11],inactive
same,Potency,[12],inactive
same,Potency,[13],inactive
same,Potency,[14],inactive
same,Potency,[15],inactive
same,Potency,[16],inactive
same,Potency,[17],inactive
same,Potency,[18],inactive
same,Potency,[19],inactive
same,Potency,[20],inactive
CC(C)(C#N)N=NC(C)(C)C#N,Potency,[1],inactive
same,Potency,[2],inactive
same,Potency,[3],inactive
same,Potency,[4],inactive
same,Potency,[5],inactive
same,Potency,[6],inactive
same,Potency,[7],inactive
same,Potency,[8],inactive
same,Potency,[9],inactive
same,Potency,[10],inactive
same,Potency,[11],inactive
same,Potency,[12],inactive
same,Potency,[13],inactive
same,Potency,[14],inactive
same,Potency,[15],inactive
same,Potency,[16],inactive
same,Potency,[17],inactive
same,Potency,[18],inactive
same,Potency,[19],inactive
same,Potency,[20],inactive
